In the library only some 19% were active in any assay of this set; here they are far more common.
DT40 TDP1 no CPT – qHTS for Inhibitors of human tyrosyl-DNA phosphodiesterase 1 (TDP1): qHTS in cells in absence of CPT; DT40 Tdp1-/- hTDP1 cells, no CPT, ATP luminescence, 48 h; Potency, µM (series often up to 46.2 µM), for the others: at the highest dose activity change, negative = growth inhibition, usual class: inhibitors; 15% of 420,000 active; further: potency means the concentration at half of the fitted maximal effect; nearly all actives have a fitted effect of over 55% in size
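Chicken DT40 Tdp1-/- cells complemented with human TDP1, screened without camptothecin (DMSO vehicle only), 400 cells/well. Compounds pin-transferred, cells incubated at 37 °C for at least 48 hr. Growth read as ATP-dependent luminescence (CellTiter-Glo, 30 min at RT).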
IL-1B inflam inh – blocks inflammasome-driven IL-1 beta release; AID 743279; THP-1 LPS/ATP IL-1B secretion, AlphaLISA, 16 h; hits give low values; 4.7% of 360,000 active; activity change, % at 57.5 µM; in the data active means activity change below about -50%; inconclusive means mostly about -30% to -49%
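Secreted IL-1B measured by AlphaLISA bead assay after 16 h compound exposure of THP-1 cells; compounds (final up to 57.5 uM) added 1 h before LPS (250 ng/mL) and ATP (1.25 mM) stimulation; lower signal means less secretion.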
TDP1 cell CPT – growth inhibition of DT40 Tdp1-/-;hTDP1 cells with camptothecin (screen for TDP1 inhibitors); AID 686979; 12% of 420,000 active; Potency, µM (titrated, usually from 46.2 µM), for the others: at the highest dose activity change, negative = growth inhibition, most hits filed as inhibitors; chicken DT40 Tdp1-/-;hTDP1 cells + 20 nM CPT, ATP luminescence, 48 h; further: potency means the concentration at half of the fitted maximal effect; nearly all actives have a fitted effect of over 55% in size
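Cell growth measured by CellTiter-Glo luminescence after a minimum 48 h, 37 C compound exposure with 20 nM CPT in Tdp1-knockout DT40 cells stably expressing hTDP1, seeded 400/well; qHTS titration format.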
HT1080 IDH1KD tx – kills HT-1080 cells with IDH1 knockdown; HT-1080 IDH1 knockdown viability, ATP luminescence, 48 h; Potency, µM (doses to about 46.1 µM), without a hit: top-dose activity, negative = toxicity, actives largely listed as cytotoxic; 2% of 360,000 active; AID 686971;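 further: potency means the concentration at half of the fitted maximal effect; 0% = DMSO wells and -100% = cell-free medium wells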
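Viability of IDH1-knockdown HT-1080 fibrosarcoma cells was assessed by CellTiter-Glo after 48 h at 37 °C with titrated compound; concentration-effect curves were classified by fit quality and response size.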
HT1080-NT tox – kills 2HG-producing HT-1080-NT fibrosarcoma cells; Potency, µM (top dose mostly 46.1 µM), for inactives: at the top dose activity, negative = less viability, actives largely listed as cytotoxic; HT-1080-NT fibrosarcoma viability, CellTiter-Glo ATP luminescence, 48 h; 1.6% of 360,000 active; AID 686970;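 further: NT is the 2HG producing partner of a matched IDH1 knockdown line; potency means the concentration at half of the fitted maximal effect; 0% = DMSO-treated cells and -100% = media-only wells without cells; nearly all actives have a fitted effect of over 55% in size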
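Compounds were tested in concentration-response format on HT-1080-NT cells for 48 hours at 37 degrees C. Cell viability came from CellTiter-Glo luminescence; curves were classified by r2, response magnitude and activity.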
* = called active by the depositor. Unless noted, the call rests on the fitted dose curve; in most records, active means well fitted curve in the direction sought with a large enough effect; inconclusive means small, poorly fitted or top-dose-only effect, or another doubt; inactive means no such curve, though single readings can be large; an effect the other way counts as inactive or inconclusive. Unless noted, on the % scale 0 is the no-effect control and ±100 the full control effect.

How did Cc1ccc(S(=O)(=O)Nc2cccc(C(=O)NCCCN3CCOCC3)c2)cc1F do in these assays?
DT40 TDP1 no CPT: -26%; IL-1B inflam inh: 0; TDP1 cell CPT: -23%; HT1080 IDH1KD tx: -3%; HT1080-NT tox: 0%

What do the screens show for `Cc1ccc(Nc2ncc(C(=O)NCCCN3CCN(C)CC3)c3ccccc23)cc1Cl`?
DT40 TDP1 no CPT: inconclusive; IL-1B inflam inh: -78*; TDP1 cell CPT: inconclusive; HT1080 IDH1KD tx: 26µM*; HT1080-NT tox: 16µM*

How did CCCCCCn1c(N)c(C#N)c2ccc([N+](=O)[O-])cc2c1=O do in these assays?
DT40 TDP1 no CPT: -28%; IL-1B inflam inh: 2; TDP1 cell CPT: -11%; HT1080 IDH1KD tx: -5%; HT1080-NT tox: -6%

What do the screens show for `COc1cccc(CNC(=O)c2cnn(-c3ncc4c(n3)-c3ccccc3CCC4)c2C)c1OC`?
DT40 TDP1 no CPT: -22%; TDP1 cell CPT: inconclusive

Results for CCCCNC(=O)[C@@](CC)(ONc1ccccc1C(F)(F)F)c1cccc2ccccc12 ?
DT40 TDP1 no CPT: inconclusive; IL-1B inflam inh: inconclusive; TDP1 cell CPT: 15µM*; HT1080 IDH1KD tx: 0%; HT1080-NT tox: -1%

How did O=C(CS(=O)(=O)Nc1ccc(F)cc1Cl)Nc1ccc(F)cc1Cl do in these assays?
DT40 TDP1 no CPT: inconclusive; IL-1B inflam inh: 52; TDP1 cell CPT: -28%; HT1080 IDH1KD tx: -15%; HT1080-NT tox: -18%

Results for CCCOc1ccc(Cn2cnc3ccccc32)cc1 ?
DT40 TDP1 no CPT: 13µM*; IL-1B inflam inh: -13; TDP1 cell CPT: inconclusive; HT1080 IDH1KD tx: -13%; HT1080-NT tox: -6%

What do the screens show for `Cc1cccc(S(=O)(=O)c2cn(C)c3cc(N4CCC(C)CC4)c(F)cc3c2=O)c1`?
DT40 TDP1 no CPT: -12%; TDP1 cell CPT: 2%

Results for CCCN(C(=O)COC(=O)CSc1ccc([N+](=O)[O-])cc1)C1CCS(=O)(=O)C1 (stereo unspecified) ?
DT40 TDP1 no CPT: inconclusive; IL-1B inflam inh: 0; TDP1 cell CPT: inconclusive; HT1080 IDH1KD tx: 9%; HT1080-NT tox: 5%

How did CCCC(=O)N1CCN(c2ccc(NC(=O)c3cc4ccccc4o3)cc2Cl)CC1 do in these assays?
DT40 TDP1 no CPT: 3.7µM*; IL-1B inflam inh: -111*; TDP1 cell CPT: 3.3µM*; HT1080 IDH1KD tx: 21µM*; HT1080-NT tox: 18µM*

How did O=C(Nc1nc(-c2ccccn2)cs1)c1cccc(-n2cnnn2)c1 do in these assays?
DT40 TDP1 no CPT: 4.6µM*; IL-1B inflam inh: 180; TDP1 cell CPT: 5.2µM*; HT1080 IDH1KD tx: inconclusive; HT1080-NT tox: inconclusive

Results for COc1cc(-c2cnc3c(NC(C)=O)cc(-c4ccccc4CN(C)C)cn23)cc(OC)c1OC ?
DT40 TDP1 no CPT: 18µM*; IL-1B inflam inh: 63; TDP1 cell CPT: 23µM*; HT1080 IDH1KD tx: inconclusive; HT1080-NT tox: inconclusive

Results for Cc1noc(C)c1CSc1nnnn1-c1ccc(Cl)cc1 ?
DT40 TDP1 no CPT: 15µM*; IL-1B inflam inh: -17; TDP1 cell CPT: inconclusive; HT1080 IDH1KD tx: -5%; HT1080-NT tox: -6%

What do the screens show for `COc1ccc(N=Cc2cc3c(cc2O)OC(N)=C(C#N)C3c2ccccc2)cc1` (stereo unspecified)?
DT40 TDP1 no CPT: 21µM*; IL-1B inflam inh: -9; TDP1 cell CPT: inconclusive; HT1080 IDH1KD tx: inconclusive; HT1080-NT tox: inconclusive

Results for CCN(CCn1cccn1)Cc1cn[nH]c1-c1ccc(-c2ccccc2)cc1 ?
DT40 TDP1 no CPT: 23µM*; IL-1B inflam inh: -22; TDP1 cell CPT: inconclusive; HT1080 IDH1KD tx: -15%; HT1080-NT tox: -1%

How did O=C(c1ccccc1)c1ccc(NCCCn2ccnc2)c([N+](=O)[O-])c1 do in these assays?
DT40 TDP1 no CPT: inconclusive; IL-1B inflam inh: -74*; TDP1 cell CPT: -29%; HT1080 IDH1KD tx: -21%; HT1080-NT tox: -24%

What do the screens show for `Cc1nonc1NC(=O)Nc1cccnc1`?
DT40 TDP1 no CPT: inconclusive; IL-1B inflam inh: 11; TDP1 cell CPT: -11%; HT1080 IDH1KD tx: 8%; HT1080-NT tox: 10%

Assay outcomes (PubChem)
